Measured values published in PubChem BioAssay AID1159580 (chemical genetic matrix, 2015).
Where “and” joins values, the source holds several entries; their conditions need not be identical. Identical values can stand only once. Out of some 5,500 compounds screened, about 2,000 (36%) were called active. Not shown: some 18% with an inconclusive outcome. No stated cut-off is given here; in the data, active means normalized growth mostly below about 0.91 (no sharp cut-off); inconclusive means no clear call, values can overlap the other calls; inactive means mostly above about 0.92. This is one part of the list.

Test: chemical genetic growth profiling, strain panel (AID 1159580);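 further: tested at 20 µM; growth read once vehicle control cultures reached saturation at 30 °C; 1 = growth at the plate median or of vehicle wells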
Details: S. cerevisiae deletion strains, growth OD

Measured: normalized growth

Cc1c(NC(=O)c2cccnc2)c(=O)n(-c2ccccc2)n1C
inactive: locus YAL013W, strain DEP1, stronger effect = lower value 0.996 | locus YAL021C, strain ccr4, stronger effect = lower value 1.02 | locus YAL026C, strain drs2, stronger effect = lower value 0.999 | locus YAL030W, strain snc1, stronger effect = lower value 1 | locus YBL061C, strain skt5, stronger effect = lower value 1 | locus YBR009C, strain hhf1, stronger effect = lower value 0.966 | locus YBR021W, strain FUR4, stronger effect = lower value 1.03 | locus YBR023C, strain chs3, stronger effect = lower value 1.01 | locus YBR171W, strain sec66, stronger effect = lower value 1 | locus YBR229C, strain ROT2, stronger effect = lower value 0.964 | locus YBR231C, strain swc5, stronger effect = lower value 1.01 | locus YBR279W, strain paf1, stronger effect = lower value 0.999 | locus YCL011C, strain gbp2, stronger effect = lower value 1 | locus YCL016C, strain dcc1, stronger effect = lower value 0.999 | locus YCL029C, strain bik1, stronger effect = lower value 0.997 | locus YCL061C, strain MRC1, stronger effect = lower value 1 | locus YCL069W, strain vba3, stronger effect = lower value 0.989 | locus YCR088W, strain abp1, stronger effect = lower value 0.997 | locus YDL005C, strain med2, stronger effect = lower value 1 | locus YDL035C, strain GPR1, stronger effect = lower value 0.992 | locus YDL040C, strain nat1, stronger effect = lower value 0.988 | locus YDL074C, strain BRE1, stronger effect = lower value 0.949 | locus YDL101C, strain DUN1, stronger effect = lower value 0.981 | locus YDL134C, strain PPH21, stronger effect = lower value 1.01 | locus YDL185W, strain tfp1, stronger effect = lower value 0.983 | locus YDL192W, strain arf1, stronger effect = lower value 0.994 | locus YDR001C, strain nth1, stronger effect = lower value 0.992 | locus YDR069C, strain doa4, stronger effect = lower value 1.01 | locus YDR101C, strain arx1, stronger effect = lower value 0.988 | locus YDR137W, strain rgp1, stronger effect = lower value 0.992 | locus YDR159W, strain sac3, stronger effect = lower value 1 | locus YDR162C, strain NBP2, stronger effect = lower value 1 | locus YDR195W, strain ref2 0.998 | locus YDR297W, strain sur2, stronger effect = lower value 0.999 | locus YDR318W, strain mcm21, stronger effect = lower value 1 | locus YDR334W, strain swr1, stronger effect = lower value 0.999 | locus YDR335W, strain msn5, stronger effect = lower value 0.997 | locus YDR388W, stronger effect = lower value 1 | locus YDR392W, strain spt3, stronger effect = lower value 0.934 | locus YDR502C, strain sam2, stronger effect = lower value 0.994 | locus YEL003W, strain gim4, stronger effect = lower value 1 | locus YEL037C, strain rad23, stronger effect = lower value 0.994 | locus YEL061C, strain CIN8 (second series), stronger effect = lower value 1 | locus YEL061C, strain CIN8, stronger effect = lower value 0.98 | locus YER015W, strain faa2, stronger effect = lower value 1 | locus YER016W, strain bim1, stronger effect = lower value 1 | locus YER110C, stronger effect = lower value 0.997 | locus YER111C, strain swi4, stronger effect = lower value 0.997 | locus YER155C, strain BEM2 (second series), stronger effect = lower value 1.02 | locus YER155C, strain BEM2, stronger effect = lower value 1 | locus YER167W, strain BCK2, stronger effect = lower value 1 | locus YFR010W, strain ubp6, stronger effect = lower value 0.997 | locus YGL078C, strain dbp3, stronger effect = lower value 0.988 | locus YGL086W, strain mad1, stronger effect = lower value 0.985 | locus YGL167C, strain pmr1, stronger effect = lower value 1 | locus YGL173C, strain kem1, stronger effect = lower value 1.01 | locus YGL227W, strain vid30, stronger effect = lower value 0.998 | locus YGL240W, strain doc1, stronger effect = lower value 1.01 | locus YGL248W, strain PDE1, stronger effect = lower value 0.974 | locus YGL253W, strain hxk2, stronger effect = lower value 1 | locus YGR078C, strain PAC10, stronger effect = lower value 0.97 | locus YGR135W, strain pre9, stronger effect = lower value 1.07 | locus YGR252W, strain gcn5, stronger effect = lower value 1.02 | locus YHR013C, strain ard1, stronger effect = lower value 0.96 | locus YHR027C, strain rpn1, stronger effect = lower value 1.01 | locus YHR030C, strain SLT2, stronger effect = lower value 1 and 1.04 | locus YHR079C, strain IRE1 (second series), stronger effect = lower value 0.992 | locus YHR079C, strain IRE1, stronger effect = lower value 1.02 | locus YHR094C, strain hxt1, stronger effect = lower value 0.998 | locus YHR129C, strain ARP1, stronger effect = lower value 1 | locus YHR142W, strain chs7, stronger effect = lower value 1 | locus YHR200W, strain rpn10, stronger effect = lower value 0.992 | locus YIL066C, strain RNR3, stronger effect = lower value 0.974 | locus YIL073C, strain SPO22, stronger effect = lower value 1.04 | locus YIL125W, strain kgd1, stronger effect = lower value 0.987 | locus YIR030C, strain dcg1, stronger effect = lower value 0.999 | locus YJL092W, strain hpr5, stronger effect = lower value 1 | locus YJL095W, strain BCK1 (second series), stronger effect = lower value 1 | locus YJL095W, strain BCK1, stronger effect = lower value 0.964 and 1.04 | locus YJL115W, strain asf1, stronger effect = lower value 1 | locus YJL129C, strain trk1, stronger effect = lower value 1.01 | locus YJL134W, strain LCB3, stronger effect = lower value 0.995 | locus YJL154C, strain vps35, stronger effect = lower value 0.989 | locus YJL164C, strain tpk1, stronger effect = lower value 1.01 | locus YJL166W, strain qcr8, stronger effect = lower value 1.01 | locus YJL168C, strain set2, stronger effect = lower value 0.987 | locus YJL187C, strain SWE1 (second series), stronger effect = lower value 0.95 | locus YJL187C, strain SWE1, stronger effect = lower value 0.999 | locus YJR043C, strain POL32, stronger effect = lower value 0.924
